# Data reported in PubChem BioAssay (EPA / NIEHS).
# Results filed as inconclusive are left out. Active and inactive are the calls of the source. Rule for the calls, unless noted: active = hit-call score of the fitted dose curve at least 0.9, where 1 is the maximum; inconclusive = response in the unintended direction; inactive = score below 0.9.
# Legend:
# [1] = target: Retinoic acid receptor alpha (Homo sapiens) (UniProt P10276); experiment: ATG_RARa_TRANS: Attagene TRANS-FACTORIAL HepG2 Assay for human Retinoic Acid Receptor alpha (RARa) (AID 2283005)
# How it was run: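 HepG2 transiently transfected with multiplex GAL4-UAS reporter units including a human RARa–GAL4 chimera; 24 h compound exposure. Reporter mRNA quantified by RT-PCR, 6-FAM labeling and capillary electrophoresis; gain of signal versus DMSO.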
# [2] = target: human Peroxisome Proliferator-activated Receptor alpha (PPARa), PPARA (gene 5465) (UniProt Q07869); experiment: NVS_NR_hPPARa: NovaScreen (NVS) Nuclear Receptor Binding Assay for human Peroxisome Proliferator-activated Receptor alpha (PPARa) (AID 2283359);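 note: activity means loss of TR-FRET signal versus DMSO baseline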
# How it was run: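 Cell-free TR-FRET binding assay with extracted PPARα protein, read 1 h after dosing. Primary screen in duplicate at 25 uM, with actives retested in concentration series. Loss of signal versus DMSO.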
# [3] = system: TTR (gene 7276); experiment: CCTE_GLTED_hTTR_0.125uM: CCTE's human Transthyretin (hTTR) Inhibition Assay, with 0.125uM TTR, Great Lakes Toxicology and Ecology Division (GLTED) Lab (AID 2284431; active = hit-call score of the fitted dose curve at least 0.9, where 1 is the maximum; inactive = score below 0.9;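 note: hits lower the fluorescence signal relative to DMSO baseline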)
# How it was run: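 Activity is defined as decreased ANSA fluorescence (ex 380, em 475) from human transthyretin, 0.125uM, following 2-hour chemical exposure in a cell-free setup, with DMSO as baseline.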
# [4] = target: human CYP2D6, CYP2D6 (gene 1565) (UniProt P10635); experiment: NVS_ADME_hCYP2D6: NovaScreen (NVS) CYP450-related Enzyme Activity (ADME) Assay for human CYP2D6 (AID 2283107)
# How it was run: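 Biochemical fluorescence assay, insect-cell-derived enzyme. Read at 1 h; inhibition taken from loss of signal against acetonitrile. Screened at 10 uM in duplicate, with concentration series for actives.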
# [5] = CCTE_Shafer_MEA_acute_AB: CCTE's Alamar Blue Assay for Cytotoxicity in the Neural Acute Assay, Shafer Lab (AID 2284069);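 note: active compounds lower the viability signal compared with DMSO wells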
# How it was run: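 Resazurin reduction (CellTiter Blue, 1:6 in fresh medium) read at ex 544/em 590 nm marks viability loss relative to DMSO. Cells: primary rat cortical neuron networks on microelectrode arrays, treated after baseline recording at 13 or 15 days in vitro.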
# [6] = target: human Peripheral-type Benzodiazepine Receptor (PBR), TSPO (gene 706) (UniProt P30536); experiment: NVS_MP_hPBR: NovaScreen (NVS) Membrane Protein Assay for human Peripheral-type Benzodiazepine Receptor (PBR) (AID 2283331);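 note: hits reduce radioligand binding relative to DMSO baseline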
# How it was run: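 Radioligand displacement on human colonic cell membranes, 1 h incubation; bound radioactivity by filtration and scintillation counting. Primary screen in duplicate at 25 uM single concentration, actives followed up in concentration series; loss of binding versus DMSO.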
# [7] = CEETOX_H295R_MTT_cell_viability: Viability Assessment in the CeeTox HT-H295R MTT Assay (AID 2283718; active = hit-call score of the fitted dose curve at least 0.9, where 1 is the maximum; inactive = score below 0.9)
# How it was run: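 Human H295R adrenal cells, prestimulated 48 h with 10 uM forskolin, were exposed 48 h to chemicals in 0.1% DMSO. Viability was measured in the same wells by MTT (0.5 mg/ml, 4 h, 37 C), absorbance 570/650 nm, as percent of controls.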
# [8] = target: chimpanzee Androgen Receptor (AR), AR (gene 747460) (UniProt O97775); experiment: NVS_NR_cAR: NovaScreen (NVS) Nuclear Receptor Binding Assay for chimpanzee Androgen Receptor (AR) (AID 2283346);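 note: radioligand displacement from AR measured by scintillation counting in a cell-free assay; a loss of bound radioligand signal versus DMSO counts as binding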
# How it was run: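 Radioligand binding to chimpanzee AR expressed in Sf9/Sf21 cells, cell-free, measured 72 h after dosing by lysate-based scintillation counting. Loss of signal vs DMSO; initial duplicate screen at 25 uM, actives retested in concentration series.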
# [9] = target: rat Peripheral-type Benzodiazepine Receptor (PBR), Tspo (gene 24230) (UniProt P16257); experiment: NVS_MP_rPBR: NovaScreen (NVS) Membrane Protein Assay for rat Peripheral-type Benzodiazepine Receptor (PBR) (AID 2283335)
# How it was run: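 Radioligand displacement, rat kidney membrane prep, 1 h exposure, filter-based scintillation read; DMSO baseline, loss-of-signal scored. Primary screen at 25 uM in duplicate, actives followed up in concentration series.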
# [10] = CCTE_Padilla_ZF_Score.General: CCTE's 144 Hour Post-fertilization zebrafish Assay Score for General Malformation, Padilla Lab (AID 2284411; active = hit-call score of the fitted dose curve at least 0.9, where 1 is the maximum; inactive = score below 0.9)
# How it was run: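 Wild-type zebrafish embryos were plated singly at 6-8 hpf in 10% Hanks' and exposed in sealed wells at 26C until rinsed on 5 dpf. At 6 dpf two blinded assessors scored mortality, hatching and malformations by stereomicroscopy; gain-of-signal versus DMSO.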
# human Peripheral-type Benzodiazepine Receptor (PBR), TSPO (gene 706), sequence (P30536 whole entry, looked up): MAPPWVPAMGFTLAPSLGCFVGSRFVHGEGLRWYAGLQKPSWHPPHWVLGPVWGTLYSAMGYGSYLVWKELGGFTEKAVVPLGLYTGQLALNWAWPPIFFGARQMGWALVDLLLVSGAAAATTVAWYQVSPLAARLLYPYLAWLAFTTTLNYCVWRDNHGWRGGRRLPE
# human Peroxisome Proliferator-activated Receptor alpha (PPARa), PPARA (gene 5465), sequence (Q07869 whole entry, looked up): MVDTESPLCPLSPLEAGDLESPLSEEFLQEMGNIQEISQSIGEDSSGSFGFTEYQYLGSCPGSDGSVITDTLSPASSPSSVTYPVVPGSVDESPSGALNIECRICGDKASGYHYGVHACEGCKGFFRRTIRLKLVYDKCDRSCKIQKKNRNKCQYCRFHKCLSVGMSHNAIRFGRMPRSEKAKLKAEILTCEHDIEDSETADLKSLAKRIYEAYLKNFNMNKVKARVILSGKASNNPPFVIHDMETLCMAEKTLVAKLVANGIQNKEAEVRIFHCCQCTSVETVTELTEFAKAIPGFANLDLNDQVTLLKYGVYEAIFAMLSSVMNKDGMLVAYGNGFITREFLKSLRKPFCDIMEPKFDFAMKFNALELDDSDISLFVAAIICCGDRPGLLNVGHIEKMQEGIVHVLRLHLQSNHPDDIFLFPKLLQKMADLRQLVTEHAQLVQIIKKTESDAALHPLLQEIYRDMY
# chimpanzee Androgen Receptor (AR), AR (gene 747460), sequence (O97775 whole entry, looked up): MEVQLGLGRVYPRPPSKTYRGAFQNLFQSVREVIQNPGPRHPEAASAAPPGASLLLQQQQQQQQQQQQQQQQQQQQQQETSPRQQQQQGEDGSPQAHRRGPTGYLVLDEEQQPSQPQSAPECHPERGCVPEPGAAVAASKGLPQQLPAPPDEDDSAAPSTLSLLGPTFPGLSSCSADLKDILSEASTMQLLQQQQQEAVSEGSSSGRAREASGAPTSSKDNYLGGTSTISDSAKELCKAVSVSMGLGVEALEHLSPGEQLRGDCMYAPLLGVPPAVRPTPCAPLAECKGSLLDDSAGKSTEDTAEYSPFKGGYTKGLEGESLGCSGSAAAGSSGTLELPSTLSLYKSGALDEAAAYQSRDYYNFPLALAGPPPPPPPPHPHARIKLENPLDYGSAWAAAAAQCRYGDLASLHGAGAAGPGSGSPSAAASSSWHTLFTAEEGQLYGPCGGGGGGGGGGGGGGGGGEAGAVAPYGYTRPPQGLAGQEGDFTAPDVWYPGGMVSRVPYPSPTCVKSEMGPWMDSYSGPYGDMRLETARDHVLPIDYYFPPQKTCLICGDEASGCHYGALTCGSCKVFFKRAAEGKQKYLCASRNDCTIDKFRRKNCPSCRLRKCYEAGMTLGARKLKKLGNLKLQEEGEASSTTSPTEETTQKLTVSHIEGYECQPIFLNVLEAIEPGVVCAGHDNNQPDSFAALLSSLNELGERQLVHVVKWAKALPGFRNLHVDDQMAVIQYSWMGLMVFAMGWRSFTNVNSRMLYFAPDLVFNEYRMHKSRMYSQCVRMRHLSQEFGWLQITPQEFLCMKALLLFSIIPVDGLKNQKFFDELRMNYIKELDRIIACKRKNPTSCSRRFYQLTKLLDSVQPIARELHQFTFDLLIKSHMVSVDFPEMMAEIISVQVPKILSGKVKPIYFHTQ
# Retinoic acid receptor alpha (Homo sapiens), sequence (P10276 whole entry, looked up, the tested form may be a part): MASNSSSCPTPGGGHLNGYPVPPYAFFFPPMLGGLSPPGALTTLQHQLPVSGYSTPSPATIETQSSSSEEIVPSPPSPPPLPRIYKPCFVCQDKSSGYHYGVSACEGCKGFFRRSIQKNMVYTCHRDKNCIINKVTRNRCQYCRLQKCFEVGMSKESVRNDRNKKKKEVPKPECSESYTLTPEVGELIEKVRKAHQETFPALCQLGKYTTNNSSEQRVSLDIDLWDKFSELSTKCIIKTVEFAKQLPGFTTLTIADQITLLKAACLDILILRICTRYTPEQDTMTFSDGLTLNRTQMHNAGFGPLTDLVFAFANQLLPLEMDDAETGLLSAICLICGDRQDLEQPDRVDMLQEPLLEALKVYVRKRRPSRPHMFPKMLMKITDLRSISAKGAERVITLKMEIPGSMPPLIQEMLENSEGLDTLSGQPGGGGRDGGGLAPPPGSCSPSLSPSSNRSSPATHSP
# rat Peripheral-type Benzodiazepine Receptor (PBR), Tspo (gene 24230), sequence (P16257 whole entry, looked up): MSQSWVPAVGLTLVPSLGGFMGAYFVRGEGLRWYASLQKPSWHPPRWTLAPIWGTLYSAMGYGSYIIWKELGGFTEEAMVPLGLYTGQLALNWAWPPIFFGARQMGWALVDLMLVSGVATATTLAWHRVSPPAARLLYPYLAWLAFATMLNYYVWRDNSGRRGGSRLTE
# human CYP2D6, CYP2D6 (gene 1565), sequence (P10635 whole entry, looked up): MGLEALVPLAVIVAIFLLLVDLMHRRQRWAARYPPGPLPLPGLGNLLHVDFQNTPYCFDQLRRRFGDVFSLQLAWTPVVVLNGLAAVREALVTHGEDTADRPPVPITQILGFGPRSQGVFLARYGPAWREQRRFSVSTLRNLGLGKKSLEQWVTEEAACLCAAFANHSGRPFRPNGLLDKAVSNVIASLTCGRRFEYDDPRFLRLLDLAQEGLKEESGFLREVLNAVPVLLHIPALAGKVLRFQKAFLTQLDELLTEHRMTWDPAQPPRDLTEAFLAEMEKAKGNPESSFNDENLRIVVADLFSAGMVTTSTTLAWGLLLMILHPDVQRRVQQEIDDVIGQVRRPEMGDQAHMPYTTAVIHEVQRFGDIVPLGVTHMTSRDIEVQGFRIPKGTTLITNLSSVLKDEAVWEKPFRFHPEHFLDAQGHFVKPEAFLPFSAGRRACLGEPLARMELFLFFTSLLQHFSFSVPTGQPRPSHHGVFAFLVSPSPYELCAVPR
smiles,measurement,setting,value
CCC(C)(CCC(C)C)C(=O)O (stereo not drawn),outcome,[1],inactive
CC(=O)c1nccs1,outcome,[1],inactive
CC1=NN(c2cc(Cl)c(S(=O)(=O)O)cc2Cl)C(=O)C1N=Nc1ccc(S(=O)(=O)O)cc1 (stereo not drawn),outcome,[2],inactive
same,AC50,[3],18.8 µM (active)
CN(C)CCC(c1ccc(Cl)cc1)c1ccccn1 (stereo not drawn),AC50,[4],5 µM (active)
same,outcome,[5],inactive
Cc1cc(O)cc(C)c1Cl,AC50,[6],8.12 µM (active)
same,outcome,[2],inactive
same,outcome,[7],inactive
same,AC50,[3],7.71 µM (active)
Cc1ccccc1S(N)(=O)=O,AC50,[8],1.88 µM (active)
CN(C)c1ccc(C(c2ccccc2)c2ccc(N(C)C)cc2)cc1,AC50,[6],2.78 µM (active)
same,AC50,[9],25 µM (active)
same,AC50,[10],22.3 µM (active)
CC[N+](CC)(CC(=O)Nc1c(C)cccc1C)Cc1ccccc1 (tested in a mixture with another compound),AC50,[6],4.38 µM (active)
same,AC50,[9],3.68 µM (active)
CCCCCC1CCCC(=O)O1 (stereo not drawn),outcome,[8],inactive
Cc1cc(-n2nc3ccc(Cl)cc3n2)c(O)c(C(C)(C)C)c1,AC50,[8],0.741 µM (active)
same,outcome,[10],inactive
CCCCCCC1CCC(=O)O1 (stereo not drawn),outcome,[2],inactive
CCCCCC[C@@H](O)C/C=C\CCCCCCCC(=O)O,AC50,[2],36.8 µM (active)
CCO[Si](CCCN)(OCC)OCC,outcome,[7],inactive
c1ccc(CNc2ncnc3nc[nH]c23)cc1,outcome,[7],inactive
